# ATXN2 expr inh = Primary qHTS for Inhibitors of ATXN expression | HEK-293 ATXN2-luciferase reporter, luminescence, 24 h | Potency, µM (highest dose often 57 µM), for inactives: top-dose activity change, negative = inhibition, actives largely listed as inhibitors | 360,000 tested, 0.72% active | AID 1745845, 2022; also: % is scaled to controls: 0 for no effect and ±100 for the full control effect; nearly all actives have a fitted effect of over 55% in size
#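 ATXN2-luciferase reporter cells (luciferase flanked by upstream and downstream ATXN2 gene portions) were treated 24 h at 37 °C with compounds at up to 57 uM. SteadyGlo luminescence gave expression; GF-AFC fluorescence gave viability.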
# KB-V1 cytotox = qHTS assay for MDR1-selective chemotherapeutics: Primary screen using the drug-selected MDR subline cells KB-V1. KB-V1 MDR cells viability, CellTiter-Glo, 72 h. Potency, µM (top dose mostly 46.1 µM), actives largely listed as cytotoxic. 400,000 tested, 3.4% active; also: % is scaled to controls: 0 for no effect and ±100 for the full control effect; nearly all actives have a fitted effect of over 60% in size
#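 Cytotoxicity toward P-gp-expressing KB-V1 cells was determined as loss of CellTiter-Glo luminescence after 72 h at 37 degrees C. Compounds were tested in quantitative HTS format across a concentration range, with curves fitted to normalized data.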
# ATXN viability = Viability Counterscreen for Primary qHTS for Inhibitors of ATXN expression; S2 cells (HEK-293 line with an ATXN2-luciferase reporter) viability, CellTiter-Fluor protease fluorescence, 24 h; Potency, µM (doses to about 56.7 µM), hits mostly cytotoxic; 400,000 tested, 0.49% active; also: nearly all actives have a fitted effect of over 40% in size
# HT1080-NT tox = qHTS for induction of synthetic lethality in tumor cells producing 2HG: qHTS for the HT-1080-NT fibrosarcoma cell line; HT-1080-NT fibrosarcoma viability, CellTiter-Glo ATP luminescence, 48 h; Potency, µM (titrated, usually from 46.1 µM), for inactives: at the highest dose activity, negative = less viability, usual class: cytotoxic; 360,000 tested, 1.6% active;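 also: NT is the 2HG producing partner of a matched IDH1 knockdown line; 0% = DMSO-treated cells and -100% = media-only wells without cells; nearly all actives have a fitted effect of over 55% in size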
#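 Compounds were tested in concentration-response format on HT-1080-NT cells for 48 hours at 37 degrees C. Cell viability came from CellTiter-Glo luminescence; curves were classified by r2, response magnitude and activity.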
# HT1080 IDH1KD tx = qHTS for induction of synthetic lethality in tumor cells producing 2HG: qHTS for the HT-1080-IDH1KD cell line; 360,000 tested, 2% active; HT-1080 IDH1 knockdown viability, ATP luminescence, 48 h; Potency, µM (highest dose often 46.1 µM), for the others: at the top dose activity, negative = toxicity, most hits filed as cytotoxic;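 also: 0% = DMSO wells and -100% = cell-free medium wells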
#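 CellTiter-Glo luminescence after 48 h compound exposure at 37 degrees C of IDH1-knockdown HT-1080 cells in 5% FBS RPMI. %Activity scaled between DMSO wells and cell-free media wells, with curves fitted and assigned curve classes.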
# KB-3-1 cytotox = qHTS assay for MDR1-selective chemotherapeutics: Primary screen using the parental adenocarcinoma cell KB-3-1; KB-3-1 viability, CellTiter-Glo ATP luminescence, 72 h; AID 1347075, 2019; 400,000 tested, 1.4% active; Potency, µM (top dose mostly 46.1 µM), most hits filed as cytotoxic; also: % is scaled to controls: 0 for no effect and ±100 for the full control effect; nearly all actives have a fitted effect of over 60% in size
#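 Here the drug-naive KB-3-1 line serves as comparator for MDR sub-line selectivity; cells received compound titrations, 72 h at 37 °C, then CellTiter-Glo readout.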
# Starred values were filed as active, the others as inactive; i = inactive; ? = inconclusive; · = no result shown. Hits are enriched below; roughly 6.2% of the tested compounds scored in any of these assays. Calls follow the shape of the dose curve; as a rule, active = well fitted curve in the direction sought with a large enough effect; inconclusive = small, poorly fitted or top-dose-only effect, or another doubt; inactive = no such curve, though single readings can be large; an effect the other way counts as inactive or inconclusive. Potency is read from the fitted curve at half-maximal effect.
SMILES,ATXN2 expr inh,KB-V1 cytotox,ATXN viability,HT1080-NT tox,HT1080 IDH1KD tx,KB-3-1 cytotox
COc1cccc(/C=N/NC(=O)C(=O)Nc2ccccc2OC(F)(F)C(F)F)c1O,10µM*,?,?,?,?,9.2µM*
CCOc1ccccc1Nc1cc(C)nc2ccc(C)cc12,-23.1%,11.6µM*,i,?,?,?
COc1ccccc1C(=O)NCC1CCN(c2ccc(S(=O)(=O)N3CCOCC3)cc2)CC1,-15.3%,14.6µM*,i,-9.1%,-24.1%,i
C=Cc1ccc(CN2C(=O)N(c3cccc(Cl)c3)S(=O)(=O)c3ccccc32)cc1,4.1%,i,i,·,·,i
O=C(CCN1Cc2ccccc2OC(c2ccccc2F)C1)N1CCC(N2CCCC(O)C2)CC1 (stereo not given),·,·,i,·,·,·
C(=C\c1nc(N2CCCCCC2)c2ccccc2n1)/c1ccccc1,?,18.4µM*,?,?,?,i
CCOC(=O)Cc1nn(Cc2nc(-c3ccc(C)cc3)cs2)c(=O)c2ccccc12,·,?,i,16.4µM*,-8.1%,i
O=C(Nc1cccc(C(F)(F)F)c1)N1CC2CCCN2c2ccccc21 (stereo not given),·,i,·,·,·,i
CC(=O)c1sc2c(c1OC(=O)c1ccc(Cl)cc1)c(=O)n(-c1ccccc1)c(=S)n2-c1ccccc1,0.0%,14.6µM*,?,-18.8%,?,?
O=C(Cc1ccc(NC(=O)N2CCCCc3ccccc32)cc1)NCc1ccccc1Br,-24.4%,i,?,·,·,i
Nc1ccc2c(c1)C(=O)C(=O)c1ccccc1-2,4.47µM*,4.61µM*,6.31µM*,4.61µM*,?,2.91µM*
NC(Cc1ccc(Cl)cc1)c1csc(NC(=O)NCC2CCCCC2)n1 (stereo not given),?,16.4µM*,35.5µM*,16.4µM*,16.4µM*,?
O=[N+]([O-])c1ccc(-n2nnnc2-c2ccccc2)cc1,·,i,i,2.2%,4.4%,i
Cc1cnc(-n2ncc(C(=O)N(C)CC3COCCO3)c2C2CC2)nc1-c1cccs1 (stereo not given),·,·,i,·,·,·
O=C(CSc1ccc2ccccc2c1)N1CCN(c2ccc(O)cc2)CC1,-25.3%,i,i,-16.2%,?,i
O=C1CC[C@@H](CN(Cc2cccnc2)C2CCN(c3ccc(NC(=O)c4cnccn4)cc3)CC2)N1,·,·,i,·,·,·
Cc1cccc(CCNc2ncnc3onc(-c4ccc(Cl)cc4)c23)c1,0.9%,20.6µM*,i,·,·,i
Cc1ccc(/C=N/N=C/c2ccc(C)s2)s1,81.7%,?,i,9.3%,8.9%,i
Cc1ccc2ccc3cccnc3c2n1,?,?,?,-5.4%,-19.0%,11.6µM*
COC(=O)c1ccccc1NC(=O)CSc1nc2ccccc2c(=O)[nH]1,29.4%,i,i,-4.7%,-18.4%,i
CCC(=O)c1ccc(OCC(=O)N(CC)CC(=O)Nc2ccccc2OC)cc1,-0.4%,16.4µM*,i,-1.2%,11.2%,i
Cc1nc(-c2ccc(S(=O)(=O)Nc3ccc(C)c(N(C)C)c3)cc2)co1,-10.0%,?,i,·,·,18.4µM*
COCCNC(=O)C(c1cccs1)N(Cc1cccs1)C(=O)Cn1nnc2ccccc21 (stereo not given),5.9%,i,i,11.0%,5.4%,i
Cc1nn(-c2ccccc2)c2c1C(c1ccc([N+](=O)[O-])cc1)N1C(=N2)C(=O)Nc2ccccc21 (stereo not given),-23.8%,18.4µM*,i,-16.8%,-25.1%,23.1µM*
O=C(NCCN1C(=O)S/C(=C\c2ccccc2F)C1=O)C1=COCCO1,-4.5%,9.2µM*,?,?,11.6µM*,?
CC(=O)c1ccc(N2CCC(c3cc(-c4ccc(Cl)cc4Cl)n[nH]3)CC2)c([N+](=O)[O-])c1,?,14.6µM*,?,14.1µM*,?,?

# Assay outcomes (PubChem)
